# Assay results from ChEMBL document CHEMBL1961873, “Compounds: GSK PKIS; Assays: Nanosyn kinase panel” (2012).
# Experiments:
# [1] = biological target: T1, Mitogen-activated protein kinase 12 (Homo sapiens) (UniProt P53778); settings: at 1 µM;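 also: values are averaged p38gamma kinase inhibition readings, compounds tested at 1 µM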
# T1 sequence (whole entry): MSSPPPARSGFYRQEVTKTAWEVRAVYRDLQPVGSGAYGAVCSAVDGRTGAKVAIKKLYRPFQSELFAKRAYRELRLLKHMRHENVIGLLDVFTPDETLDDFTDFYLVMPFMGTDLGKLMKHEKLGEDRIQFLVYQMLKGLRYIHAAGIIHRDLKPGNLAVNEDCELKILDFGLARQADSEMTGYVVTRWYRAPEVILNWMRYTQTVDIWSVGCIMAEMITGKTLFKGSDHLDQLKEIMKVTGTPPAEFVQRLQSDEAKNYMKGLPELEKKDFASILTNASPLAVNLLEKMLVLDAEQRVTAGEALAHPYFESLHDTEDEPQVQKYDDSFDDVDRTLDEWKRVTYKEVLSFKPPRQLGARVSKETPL
# [2] = biological target: SRSF protein kinase 1 (Homo sapiens) (UniProt Q96SB4); settings: at 0.1 µM
# Sequence of SRSF protein kinase 1 (Homo sapiens) (Q96SB4 whole entry, canonical isoform): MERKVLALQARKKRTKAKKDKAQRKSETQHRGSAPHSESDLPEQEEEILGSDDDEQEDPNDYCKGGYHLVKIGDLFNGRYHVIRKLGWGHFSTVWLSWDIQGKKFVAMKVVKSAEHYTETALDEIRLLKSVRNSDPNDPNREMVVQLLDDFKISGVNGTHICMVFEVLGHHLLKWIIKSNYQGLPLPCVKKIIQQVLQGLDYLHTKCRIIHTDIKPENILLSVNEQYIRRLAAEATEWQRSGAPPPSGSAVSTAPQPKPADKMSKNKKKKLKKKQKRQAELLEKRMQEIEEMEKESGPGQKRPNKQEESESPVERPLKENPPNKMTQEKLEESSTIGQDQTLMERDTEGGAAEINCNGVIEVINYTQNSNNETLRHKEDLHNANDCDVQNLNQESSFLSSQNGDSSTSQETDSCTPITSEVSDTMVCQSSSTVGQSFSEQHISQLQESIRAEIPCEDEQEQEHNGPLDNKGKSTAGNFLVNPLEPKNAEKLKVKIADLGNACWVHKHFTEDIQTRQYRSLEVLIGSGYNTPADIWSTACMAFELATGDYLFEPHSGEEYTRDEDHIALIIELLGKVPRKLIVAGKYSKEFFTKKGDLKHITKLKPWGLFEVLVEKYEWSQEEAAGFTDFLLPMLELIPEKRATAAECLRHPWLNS
# [3] = biological target: SRSF protein kinase 1 (Homo sapiens) (UniProt Q96SB4); settings: at 1 µM
# [4] = biological target: Phosphatidylinositol 4,5-bisphosphate 3-kinase catalytic subunit alpha isoform (Homo sapiens) (UniProt P42336); settings: at 0.1 µM
# Sequence of Phosphatidylinositol 4,5-bisphosphate 3-kinase catalytic subunit alpha isoform (Homo sapiens) (P42336 whole entry, canonical isoform): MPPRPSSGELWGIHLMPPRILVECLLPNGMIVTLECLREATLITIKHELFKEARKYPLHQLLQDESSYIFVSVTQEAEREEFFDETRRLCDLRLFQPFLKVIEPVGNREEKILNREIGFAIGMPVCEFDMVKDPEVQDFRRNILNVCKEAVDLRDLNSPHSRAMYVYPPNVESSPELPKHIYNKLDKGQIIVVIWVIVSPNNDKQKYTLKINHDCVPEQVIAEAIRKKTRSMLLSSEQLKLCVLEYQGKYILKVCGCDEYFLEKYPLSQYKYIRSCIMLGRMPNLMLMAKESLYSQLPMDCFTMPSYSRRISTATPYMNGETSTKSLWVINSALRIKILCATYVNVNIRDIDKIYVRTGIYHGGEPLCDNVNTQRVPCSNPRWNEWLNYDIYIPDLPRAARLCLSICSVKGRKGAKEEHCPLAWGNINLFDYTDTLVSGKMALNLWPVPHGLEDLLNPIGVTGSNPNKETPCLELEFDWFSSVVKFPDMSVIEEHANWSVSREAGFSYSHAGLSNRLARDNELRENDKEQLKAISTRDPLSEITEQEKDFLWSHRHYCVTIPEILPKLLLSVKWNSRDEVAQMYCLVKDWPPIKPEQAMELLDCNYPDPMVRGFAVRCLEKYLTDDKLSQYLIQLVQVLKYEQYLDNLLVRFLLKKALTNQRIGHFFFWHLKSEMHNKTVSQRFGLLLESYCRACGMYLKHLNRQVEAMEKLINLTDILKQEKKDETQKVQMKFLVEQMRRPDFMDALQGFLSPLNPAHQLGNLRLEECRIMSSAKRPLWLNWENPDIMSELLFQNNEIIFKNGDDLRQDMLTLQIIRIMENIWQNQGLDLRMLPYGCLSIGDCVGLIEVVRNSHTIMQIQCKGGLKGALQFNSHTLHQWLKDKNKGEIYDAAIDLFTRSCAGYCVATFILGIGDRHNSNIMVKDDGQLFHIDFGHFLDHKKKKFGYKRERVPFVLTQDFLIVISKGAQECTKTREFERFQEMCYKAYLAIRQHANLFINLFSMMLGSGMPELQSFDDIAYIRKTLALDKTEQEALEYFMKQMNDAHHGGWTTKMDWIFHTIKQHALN
# [5] = biological target: Phosphatidylinositol 4,5-bisphosphate 3-kinase catalytic subunit alpha isoform (Homo sapiens) (UniProt P42336); settings: at 1 µM
# [6] = biological target: T2, Phosphatidylinositol 4,5-bisphosphate 3-kinase catalytic subunit delta isoform (Homo sapiens) (UniProt O00329); settings: at 0.1 µM
# T2 sequence (whole entry): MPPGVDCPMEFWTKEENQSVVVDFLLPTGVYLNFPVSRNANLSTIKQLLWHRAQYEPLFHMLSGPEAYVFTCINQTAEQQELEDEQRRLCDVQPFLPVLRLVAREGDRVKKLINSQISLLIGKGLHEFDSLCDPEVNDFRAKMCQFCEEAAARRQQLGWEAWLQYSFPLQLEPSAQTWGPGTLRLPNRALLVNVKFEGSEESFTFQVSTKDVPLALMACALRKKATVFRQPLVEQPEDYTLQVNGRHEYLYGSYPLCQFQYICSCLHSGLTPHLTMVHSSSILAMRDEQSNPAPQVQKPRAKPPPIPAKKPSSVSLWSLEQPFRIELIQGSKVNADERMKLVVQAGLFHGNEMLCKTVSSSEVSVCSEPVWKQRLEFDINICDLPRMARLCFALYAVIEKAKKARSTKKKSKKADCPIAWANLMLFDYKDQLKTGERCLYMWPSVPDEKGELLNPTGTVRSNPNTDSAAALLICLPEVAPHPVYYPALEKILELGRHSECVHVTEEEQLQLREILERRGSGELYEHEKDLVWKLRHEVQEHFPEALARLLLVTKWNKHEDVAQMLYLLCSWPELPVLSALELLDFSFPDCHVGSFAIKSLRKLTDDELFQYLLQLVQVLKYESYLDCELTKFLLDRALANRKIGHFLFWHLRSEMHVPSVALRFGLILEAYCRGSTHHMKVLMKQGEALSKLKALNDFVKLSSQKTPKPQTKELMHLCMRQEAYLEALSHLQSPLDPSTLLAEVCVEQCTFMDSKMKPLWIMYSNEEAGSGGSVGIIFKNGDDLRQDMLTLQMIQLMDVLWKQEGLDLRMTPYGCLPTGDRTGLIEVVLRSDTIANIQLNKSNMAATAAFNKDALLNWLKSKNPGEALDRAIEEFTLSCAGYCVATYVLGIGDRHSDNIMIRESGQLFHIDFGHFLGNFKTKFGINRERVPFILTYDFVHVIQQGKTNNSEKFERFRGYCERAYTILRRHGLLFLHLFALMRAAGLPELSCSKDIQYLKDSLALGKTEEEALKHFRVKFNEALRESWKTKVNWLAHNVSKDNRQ
# [7] = biological target: T2, Phosphatidylinositol 4,5-bisphosphate 3-kinase catalytic subunit delta isoform (Homo sapiens); settings: at 1 µM
# [8] = biological target: Phosphatidylinositol 4-kinase beta (Homo sapiens) (UniProt Q9UBF8); settings: at 0.1 µM
# Sequence of Phosphatidylinositol 4-kinase beta (Homo sapiens) (Q9UBF8 2-816 limits assumed): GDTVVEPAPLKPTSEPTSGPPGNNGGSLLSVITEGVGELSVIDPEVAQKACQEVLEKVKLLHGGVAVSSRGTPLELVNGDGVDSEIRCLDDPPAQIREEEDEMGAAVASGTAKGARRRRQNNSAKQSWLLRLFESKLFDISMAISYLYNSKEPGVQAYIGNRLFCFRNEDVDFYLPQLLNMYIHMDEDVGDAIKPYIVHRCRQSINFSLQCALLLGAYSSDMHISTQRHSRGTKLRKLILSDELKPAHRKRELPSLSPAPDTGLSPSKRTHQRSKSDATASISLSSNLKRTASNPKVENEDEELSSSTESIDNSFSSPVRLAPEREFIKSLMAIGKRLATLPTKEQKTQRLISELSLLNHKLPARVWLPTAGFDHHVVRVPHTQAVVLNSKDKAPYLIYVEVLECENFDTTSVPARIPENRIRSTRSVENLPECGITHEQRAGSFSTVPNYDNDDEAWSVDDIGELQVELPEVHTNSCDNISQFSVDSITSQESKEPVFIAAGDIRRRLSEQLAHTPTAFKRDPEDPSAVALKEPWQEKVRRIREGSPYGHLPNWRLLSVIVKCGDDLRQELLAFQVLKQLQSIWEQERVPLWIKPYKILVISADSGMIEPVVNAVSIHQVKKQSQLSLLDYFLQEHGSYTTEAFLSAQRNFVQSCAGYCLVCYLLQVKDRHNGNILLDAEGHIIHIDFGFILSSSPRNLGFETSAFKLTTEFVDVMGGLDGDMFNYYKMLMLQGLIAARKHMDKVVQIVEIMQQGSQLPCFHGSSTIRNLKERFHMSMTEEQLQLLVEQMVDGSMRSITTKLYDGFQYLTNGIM
# [9] = biological target: Phosphatidylinositol 4-kinase beta (Homo sapiens) (UniProt Q9UBF8); settings: at 1 µM
# [10] = biological target: Sphingosine kinase 1 (Homo sapiens) (UniProt Q9NYA1); settings: at 0.1 µM
# Sequence of Sphingosine kinase 1 (Homo sapiens) (Q9NYA1 whole entry): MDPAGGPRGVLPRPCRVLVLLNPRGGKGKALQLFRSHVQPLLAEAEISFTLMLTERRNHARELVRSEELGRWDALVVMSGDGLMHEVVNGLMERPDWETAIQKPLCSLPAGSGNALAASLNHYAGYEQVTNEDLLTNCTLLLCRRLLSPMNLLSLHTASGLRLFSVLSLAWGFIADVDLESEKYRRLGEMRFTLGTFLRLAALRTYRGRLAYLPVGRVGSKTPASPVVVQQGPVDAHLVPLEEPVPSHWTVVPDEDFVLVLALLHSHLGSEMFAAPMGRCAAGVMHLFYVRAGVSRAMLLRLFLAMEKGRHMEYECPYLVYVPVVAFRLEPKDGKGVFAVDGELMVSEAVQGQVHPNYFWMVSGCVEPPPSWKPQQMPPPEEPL
# [11] = biological target: Sphingosine kinase 1 (Homo sapiens) (UniProt Q9NYA1); settings: at 1 µM
# [12] = biological target: T3, Sphingosine kinase 2 (Homo sapiens) (UniProt Q9NRA0); settings: at 0.1 µM
# T3 sequence (whole entry): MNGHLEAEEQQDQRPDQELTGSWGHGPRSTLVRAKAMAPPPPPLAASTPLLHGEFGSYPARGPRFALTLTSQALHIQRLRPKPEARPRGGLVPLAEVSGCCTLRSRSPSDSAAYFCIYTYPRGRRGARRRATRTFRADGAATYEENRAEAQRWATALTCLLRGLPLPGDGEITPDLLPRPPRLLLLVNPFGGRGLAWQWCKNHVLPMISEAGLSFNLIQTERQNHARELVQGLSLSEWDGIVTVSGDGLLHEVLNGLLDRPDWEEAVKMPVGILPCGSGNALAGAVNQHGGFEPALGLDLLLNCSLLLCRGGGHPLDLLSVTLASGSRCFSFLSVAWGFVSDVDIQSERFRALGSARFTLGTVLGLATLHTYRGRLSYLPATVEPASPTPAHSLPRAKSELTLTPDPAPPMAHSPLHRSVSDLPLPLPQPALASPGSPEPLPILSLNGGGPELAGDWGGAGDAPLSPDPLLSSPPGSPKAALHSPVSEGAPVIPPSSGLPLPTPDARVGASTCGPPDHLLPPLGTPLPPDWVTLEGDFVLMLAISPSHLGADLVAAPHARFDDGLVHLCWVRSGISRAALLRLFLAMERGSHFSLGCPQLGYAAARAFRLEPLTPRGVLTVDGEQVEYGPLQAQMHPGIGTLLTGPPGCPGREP
# [13] = biological target: T3, Sphingosine kinase 2 (Homo sapiens); settings: at 1 µM
# [14] = biological target: Casein kinase II subunit alpha (Homo sapiens) (UniProt P68400); settings: at 0.1 µM
# Sequence of Casein kinase II subunit alpha (Homo sapiens) (P68400 whole entry, looked up): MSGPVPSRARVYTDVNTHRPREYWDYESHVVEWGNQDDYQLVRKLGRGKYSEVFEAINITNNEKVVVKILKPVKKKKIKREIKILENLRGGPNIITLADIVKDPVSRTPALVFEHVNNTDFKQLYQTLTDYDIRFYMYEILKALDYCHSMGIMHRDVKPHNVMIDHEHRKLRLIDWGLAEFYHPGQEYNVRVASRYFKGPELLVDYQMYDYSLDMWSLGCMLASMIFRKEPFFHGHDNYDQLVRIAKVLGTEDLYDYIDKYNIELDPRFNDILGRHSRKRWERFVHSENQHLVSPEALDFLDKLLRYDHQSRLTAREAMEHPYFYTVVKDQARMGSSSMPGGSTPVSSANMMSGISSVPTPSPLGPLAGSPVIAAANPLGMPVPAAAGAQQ
# [15] = biological target: Casein kinase II subunit alpha (Homo sapiens) (UniProt P68400); settings: at 1 µM
# [16] = biological target: T4, Inhibitor of nuclear factor kappa-B kinase subunit alpha (Homo sapiens) (UniProt O15111); settings: at 0.1 µM
# T4 sequence (whole entry): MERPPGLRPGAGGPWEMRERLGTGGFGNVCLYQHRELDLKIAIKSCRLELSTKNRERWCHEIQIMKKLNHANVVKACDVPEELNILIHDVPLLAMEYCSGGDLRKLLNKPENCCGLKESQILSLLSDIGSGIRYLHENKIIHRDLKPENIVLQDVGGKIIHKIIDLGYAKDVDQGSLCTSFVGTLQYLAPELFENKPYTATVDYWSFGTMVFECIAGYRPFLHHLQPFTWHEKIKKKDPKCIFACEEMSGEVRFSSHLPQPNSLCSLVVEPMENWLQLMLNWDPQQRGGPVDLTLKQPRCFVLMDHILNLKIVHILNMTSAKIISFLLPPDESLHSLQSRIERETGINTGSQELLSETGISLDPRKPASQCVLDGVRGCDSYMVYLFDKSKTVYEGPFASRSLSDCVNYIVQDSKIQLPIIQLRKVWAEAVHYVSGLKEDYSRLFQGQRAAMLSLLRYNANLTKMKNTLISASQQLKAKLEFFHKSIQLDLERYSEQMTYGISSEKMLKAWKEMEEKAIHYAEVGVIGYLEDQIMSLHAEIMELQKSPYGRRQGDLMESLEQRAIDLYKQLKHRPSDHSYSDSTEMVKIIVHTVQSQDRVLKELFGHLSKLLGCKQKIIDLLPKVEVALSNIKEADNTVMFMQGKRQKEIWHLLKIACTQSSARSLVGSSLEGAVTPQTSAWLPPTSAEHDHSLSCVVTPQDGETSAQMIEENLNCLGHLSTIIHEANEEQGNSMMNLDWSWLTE
# [17] = biological target: T4, Inhibitor of nuclear factor kappa-B kinase subunit alpha (Homo sapiens); settings: at 1 µM
# [18] = biological target: T5, Inhibitor of nuclear factor kappa-B kinase subunit beta (Homo sapiens) (UniProt O14920); settings: at 0.1 µM
# T5 sequence (whole entry): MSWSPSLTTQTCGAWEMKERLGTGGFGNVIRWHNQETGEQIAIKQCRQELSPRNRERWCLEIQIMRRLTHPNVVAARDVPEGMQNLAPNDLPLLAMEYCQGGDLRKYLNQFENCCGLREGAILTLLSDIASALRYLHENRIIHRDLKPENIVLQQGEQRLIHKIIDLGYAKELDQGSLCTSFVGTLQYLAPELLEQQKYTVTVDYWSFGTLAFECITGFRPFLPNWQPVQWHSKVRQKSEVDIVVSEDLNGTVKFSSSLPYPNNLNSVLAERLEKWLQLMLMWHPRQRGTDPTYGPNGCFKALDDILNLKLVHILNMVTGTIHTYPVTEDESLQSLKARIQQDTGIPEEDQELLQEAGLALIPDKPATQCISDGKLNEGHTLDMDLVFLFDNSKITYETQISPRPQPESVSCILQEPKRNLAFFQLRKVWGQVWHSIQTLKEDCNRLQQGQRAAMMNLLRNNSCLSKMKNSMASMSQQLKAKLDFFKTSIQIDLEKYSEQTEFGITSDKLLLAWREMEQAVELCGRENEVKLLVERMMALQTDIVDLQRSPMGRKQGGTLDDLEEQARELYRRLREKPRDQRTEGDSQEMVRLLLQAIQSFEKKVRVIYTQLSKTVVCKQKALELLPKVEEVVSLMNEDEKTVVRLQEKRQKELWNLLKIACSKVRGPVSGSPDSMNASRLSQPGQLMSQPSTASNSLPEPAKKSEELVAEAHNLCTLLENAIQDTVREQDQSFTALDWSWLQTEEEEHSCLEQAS
# [19] = biological target: T5, Inhibitor of nuclear factor kappa-B kinase subunit beta (Homo sapiens); settings: at 1 µM
# [20] = biological target: T6, Inhibitor of nuclear factor kappa-B kinase subunit epsilon (Homo sapiens) (UniProt Q14164); settings: at 0.1 µM;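 also: mean inhibition of IKKε reported, from the GSK PKIS dataset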
# T6 sequence (whole entry): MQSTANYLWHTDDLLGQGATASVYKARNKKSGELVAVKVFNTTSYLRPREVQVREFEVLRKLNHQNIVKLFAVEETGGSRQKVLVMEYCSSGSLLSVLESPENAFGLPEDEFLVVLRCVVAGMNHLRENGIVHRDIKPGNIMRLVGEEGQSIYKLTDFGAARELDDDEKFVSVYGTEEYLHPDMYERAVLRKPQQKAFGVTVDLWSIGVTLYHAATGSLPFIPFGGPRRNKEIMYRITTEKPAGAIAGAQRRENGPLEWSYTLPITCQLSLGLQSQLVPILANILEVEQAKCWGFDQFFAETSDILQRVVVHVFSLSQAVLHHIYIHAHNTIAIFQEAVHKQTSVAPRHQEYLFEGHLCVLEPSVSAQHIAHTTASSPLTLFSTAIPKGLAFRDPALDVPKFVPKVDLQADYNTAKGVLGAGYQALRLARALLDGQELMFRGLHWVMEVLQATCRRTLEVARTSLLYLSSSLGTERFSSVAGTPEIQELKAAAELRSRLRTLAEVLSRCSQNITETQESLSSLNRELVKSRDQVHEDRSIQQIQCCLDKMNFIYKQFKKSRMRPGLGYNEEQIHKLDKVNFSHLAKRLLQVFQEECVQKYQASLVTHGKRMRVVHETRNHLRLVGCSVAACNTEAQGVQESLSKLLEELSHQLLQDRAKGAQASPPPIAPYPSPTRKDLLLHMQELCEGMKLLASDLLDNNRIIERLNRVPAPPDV
Structure (SMILES),inhibition [1],inhibition [2],inhibition [3],inhibition [4],inhibition [5],inhibition [6],inhibition [7],inhibition [8],inhibition [9],inhibition [10],inhibition [11],inhibition [12],inhibition [13],inhibition [14],inhibition [15],inhibition [16],inhibition [17],inhibition [18],inhibition [19],inhibition [20]
NC(=O)c1cccc(Nc2nccc(Nc3cccc(F)c3)n2)c1,1.35%,-2.36%,-1.96%,-0.28%,1.22%,-1.45%,-4.65%,3.27%,1.27%,0.35%,0.76%,0%,0.34%,1.61%,3.67%,0.56%,4.67%,6.25%,22.3%,2.08%
CN1CCN(C(=O)c2ccc(NC(=O)Nc3ccc(N(C)c4ccnc(Nc5ccc(CS(C)(=O)=O)cc5)n4)cc3)cc2)CC1,2.72%,-1.98%,-1.99%,3.38%,2.56%,1.78%,4.04%,0.19%,1.27%,0%,2.73%,0%,-0.74%,7.1%,2.55%,3.61%,9.53%,3.95%,5.76%,4.12%
COc1cccc(-n2ncc3c(N/N=C/c4ccc(C)cc4)ncnc32)c1,6.67%,-3.85%,-1.68%,5.44%,7.64%,1.43%,5.9%,-1.45%,3.16%,3.47%,1.5%,0.29%,-0.22%,-0.43%,23.1%,12%,9.99%,6.84%,9.36%,5.66%
CN(C)C(=O)O[C@@H]1CN[C@@H](C#Cc2cc3ncnc(Nc4ccc(OCc5cccc(F)c5)c(Cl)c4)c3s2)C1,1.28%,-1.65%,-5.46%,0.17%,29%,3.66%,20.8%,-2.99%,-0.33%,0.88%,-1.68%,0%,0%,-1.08%,-1.78%,6.13%,-0.14%,4.79%,2.73%,0.34%
COC(=O)c1cncc(/C=C/c2c(C)cc(O)cc2C)c1,1.22%,0.45%,2.47%,2.59%,2.56%,3.23%,2.23%,2.65%,0.11%,2.52%,-4%,-0.39%,-0.47%,3.51%,11.9%,3.28%,5.67%,4.7%,7.41%,8.93%
NS(=O)(=O)c1ccc(NC=C2C(=O)Nc3ccc4ncsc4c32)cc1,5.67%,-2.53%,-1.62%,3.58%,13.1%,5.31%,27.3%,-1.46%,4.92%,1.36%,3.96%,1.68%,2.35%,15.7%,46.4%,13.6%,23.5%,10.6%,19.2%,19.3%
O=C1Nc2ccccc2/C1=C/Nc1ccc2[nH]c(=O)[nH]c2c1,3.5%,-1.11%,-0.39%,4.42%,4.19%,1.87%,2.83%,-0.1%,2.4%,11.5%,-0.67%,-0.03%,-2.68%,3.81%,13.9%,12.9%,10.2%,7.85%,11.6%,8.71%
